Results taken from PubChem BioAssay (NCATS).
Records with an inconclusive call do not appear. Activity calls are given as the source filed them. Calls follow the shape of the full dose curve.

Experiments:
[1] = Confirmatory qHTS to identify inhibitors of SARS-CoV-2 cell entry (AID 1645844); also: nearly all actives have a fitted effect of over 45% in size
Summary of the method: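 HEK293-ACE2, overnight seeding; cpd 1 h, 37C/5% CO2; + SARS-CoV-2-S MLV PP (Wuhan-Hu-1, ΔC19); 48 h; Bright-Glo luminescence. Data normalised to S PP and bald PP wells.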

[2] = Cytotoxicity counterscreen for inhibitors of SARS-CoV-2 cell entry (AID 1645845); conditions: outcome: dose series up to 57.1 µM unless noted; also: nearly all actives have a fitted effect of over 50% in size
Summary of the method: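 Counterscreen run in the same HEK293-ACE2 line as the pseudotyped-particle entry assay, without particles. Viability after 48 h at 37 C was read as ATP luminescence, scaled between cell-containing and cell-free wells.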

[3] = Primary qHTS to identify inhibitors of SARS-CoV-2 cell entry (AID 1645846); conditions: SARS-CoV-2 pseudovirus cell entry assay, luminescence; activity change, negative = inhibition: at 57.1 µM (top of the series) unless noted; also: nearly all actives have a fitted effect of over 45% in size
Summary of the method: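 Data are normalized to wells receiving SARS-CoV-2-S pseudoparticles and those given bald particles. Entry signal was luciferase luminescence in stable hACE2 Expi293F cells, 48 hr post-infection, after 1 hr compound pretreatment.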

[4] = VSVG counterscreen qHTS to identify inhibitors of SARS-CoV-2 cell entry (AID 1645847); also: nearly all actives have a fitted effect of over 65% in size
Summary of the method: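 Counterscreen using VSV-G (not spike) pseudotyped MLV particles on ACE2-expressing Expi293F cells after 1 h compound preincubation; infection ran 48 h at 37 °C. Data normalized to VSV-G PP and bald-PP wells.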
Potency is read from the fitted curve at half-maximal effect.

Row | SMILES | Potency [1] | Potency [2] | activity change, negative = inhibition [3] | Potency [4] | Potency [3]
1 | CS[C@H]1SC[C@@H]2C(=O)N(C)[C@H](C(C)C)C(=O)OC[C@H](NC(=O)c3cnc4ccccc4n3)C(=O)N[C@H](C)C(=O)N(C)[C@H]1C(=O)N(C)[C@H](C(C)C)C(=O)OC[C@H](NC(=O)c1cnc3ccccc3n1)C(=O)N[C@H](C)C(=O)N2C | 8.6 nM (active) | inactive | -94.2% | 7.6 nM (active) | –
2 | c1cc(Nc2cc(C3CC3)[nH]n2)nc(Nc2ccc3nc[nH]c3c2)n1 | 192 nM (active) | – | -94.9% | 242 nM (active) | –
3 | Cc1cnc(Nc2ccc(F)cc2Cl)nc1-c1c[nH]c(C(=O)NC(CO)c2cccc(Cl)c2)c1 (stereo not given) | 3830 nM (active) | inactive | – | 1920 nM (active) | 8910 nM (active)
4 | CC(C)c1cc(CNc2nc(Nc3cc(C4CC4)[nH]n3)cc(N3CCN(C)CC3)n2)on1 | 215 nM (active) | 12600 nM (active) | – | 541 nM (active) | 2510 nM (active)
5 | CNCCCOc1cc(F)c(-c2c(Cl)nc3ncnn3c2N[C@@H](C)C(F)(F)F)c(F)c1 | 1210 nM (active) | – | -85.4% | 121 nM (active) | –
6 | Cc1c(-c2ccc(-c3ccccc3F)cc2)nc2ccc(F)cc2c1C(=O)O | 108 nM (active) | inactive | -89.2% | 136 nM (active) | –
7 | O=C(O)c1ccc(-c2c[nH]c3ncc(-c4ccccc4)cc23)cc1C1CCCC1 | 1360 nM (active) | inactive | – | 541 nM (active) | –
8 | COc1ccc(-c2ccc3c(N4CCOC[C@@H]4C)nc(N4CCOC[C@@H]4C)nc3n2)cc1CO | 681 nM (active) | – | – | 429 nM (active) | 1000 nM (active)
9 | CC/C(=C(/c1ccc(O)cc1)c1ccc(OCCNC)cc1)c1ccccc1 | 17100 nM (active) | inactive | -36.5% | 24100 nM (active) | –
10 | NC(=O)/C(=C/n1cnc(-c2cc(C(F)(F)F)cc(C(F)(F)F)c2)n1)c1cncnc1 | 607 nM (active) | inactive | – | 108 nM (active) | 1260 nM (active)
11 | CO[C@@H]1[C@@H](O)[C@H](O)[C@@H](n2c3c(Cl)cccc3c3c4c(c5c6cccc(Cl)c6[nH]c5c32)C(=O)NC4=O)O[C@H]1CO | 961 nM (active) | – | – | 857 nM (active) | 1000 nM (active)
12 | O=C(Nc1cc(Oc2cc(F)c(NC(=O)C3(C(=O)Nc4ccc(F)cc4)CC3)cc2F)ccn1)C1CC1 | 21500 nM (active) | inactive | -38.1% | 15200 nM (active) | –
13 | CCNCCS(=O)(=O)NC[C@@]1(c2ccccc2)SC(NC(=O)C(C)(C)C)=NN1C(=O)C(C)(C)C | 60.7 nM (active) | inactive | -77.9% | 54.1 nM (active) | –
14 | O=c1c(-n2ccnn2)c[nH]n1-c1cc(N2CCOCC2)ncn1 | 4820 nM (active) | – | – | 21500 nM (active) | 7080 nM (active)
15 | O=C(CCCCCCC(=O)N/N=C/c1ccc(N(c2ccccc2)c2ccccc2)cc1)NO | 8790 nM (active) | – | – | 7840 nM (active) | 3160 nM (active)
16 | Cc1cc(/C=c2/sc3nc4ccccc4n3c2=O)c(C)n1-c1ccccc1 | 34.1 nM (active) | inactive | -93.9% | 68.1 nM (active) | –
17 | NC(=O)c1ccccc1Nc1ccnc(Nc2cccc(O)c2)n1 | 9610 nM (active) | – | – | 7640 nM (active) | 8910 nM (active)
